Pf growth 96h: Primary qHTS for delayed death inhibitors of the malarial parasite plastid, 96 hour incubation; actives 6.9% (n = 320,000); Potency, µM (highest dose often 28.7 µM), for the others: at the top dose activity change, negative = inhibition, most hits filed as inhibitors; P. falciparum luciferase reporter growth, 96 h; note: potency is the fitted concentration of half-maximal effect; % is set by controls: 0 for no effect and ±100 for the full control effect
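Compounds incubated with erythrocytes infected by luciferase-expressing P. falciparum (2% hematocrit, 0.05% parasitemia final) for 96 hours, 37 C in 5% CO2. Growth inhibition scored as decreased luciferase luminescence.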
MARV entry inh: qHTS for inhibitors of binding or entry into cells for Marburg Virus. actives 1.8% (n = 300,000). Potency, µM (series often up to 37.8 µM), without a hit: at the highest dose activity change, negative = inhibition, hits mostly inhibitors. Marburg virus pseudotyped entry inhibition, cell reporter. AID 540276, 2011; calls by dose curve; tested in HEK293 cells; note: potency is the fitted concentration of half-maximal effect; % is set by controls: 0 for no effect and ±100 for the full control effect
Pf growth 48h: Primary qHTS for delayed death inhibitors of the malarial parasite plastid, 48 hour incubation | P. falciparum luciferase growth in erythrocytes, 48 h | Potency, µM (doses to about 28.7 µM), for the others: at the highest dose activity change, negative = inhibition, hits mostly inhibitors | actives 5.9% (n = 310,000) | AID 504832, 2011; note: potency is the fitted concentration of half-maximal effect; % is set by controls: 0 for no effect and ±100 for the full control effect
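Luciferase-expressing P. falciparum in infected erythrocytes (2% hematocrit, 0.1% parasitemia final) in RPMI 1640/0.5% Albumax were exposed to compound for 48 hours at 37 C, 5% CO2; growth read as luminescence.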
CHX counter: Cycloheximide Counterscreen for Small Molecule Inhibitors of Shiga Toxin; max response, %; AID 2314, 2010; actives 12% (n = 300,000); cell reporter, cycloheximide protein synthesis inhibition counterscreen; in the data active = max response mostly above about 13%, no sharp cut-off; inactive = mostly below about 14%; note: read at 38.3 µM for the half of the compounds with a filed dose; 0% is about no effect
LASV entry inh: qHTS for Inhibitors of binding or entry into cells for Lassa Virus. Potency, µM (top dose mostly 37.9 µM), inactives show at the highest dose activity change, negative = inhibition, most hits filed as inhibitors. Lassa virus pseudotype entry inhibition, cell reporter. actives 1.2% (n = 300,000). AID 540256, 2011; calls by dose curve; tested in HEK293 cells; note: potency is the fitted concentration of half-maximal effect; % is set by controls: 0 for no effect and ±100 for the full control effect; nearly all actives have a fitted effect of over 50% in size
Shiga toxin inh: A qHTS for Small Molecule Inhibitors of Shiga Toxin. Vero cells, Shiga toxin protein synthesis inhibition reporter. inhibition, % at 38.7 µM. actives 9.2% (n = 290,000). AID 2315, 2010; in the data active = inhibition mostly above about 28%, no sharp cut-off; inactive = mostly below about 43%; note: 0% is about no effect
* marks the source's active call; other numbers are inactive results; u = inconclusive; x = no result shown; + = active, no number; [ ] = dose if it differs, or a comment. Most compounds without a hit are left out; they make up all but 19% or so of the library. Unless noted, calls come from the whole dose curve; as a rule, active = well fitted inhibition curve with a large enough effect; inconclusive = small, poorly fitted or top-dose-only effect, or another doubt; inactive = no such curve, though single readings can be large or run the other way.

SMILES	Pf growth 96h	MARV entry inh	Pf growth 48h	CHX counter	LASV entry inh	Shiga toxin inh
C(=N\Nc1ncnc2nc[nH]c12)/c1cccs1	270%	x	101%	41*	x	111*
Cc1nn2c(N)c(C#N)cnc2c1-c1ccccc1	x	-1%	46%	16	15%	24
Cc1cccc(NC(=O)CSc2nnc(-c3ccccc3C)o2)c1	-25%	-16%	500%	37*	-1%	69*
COc1ccc(-n2c(=S)[nH]c3c(sc(=S)n3-c3ccccc3)c2=O)c(OC)c1	-24%	-10%	10%	-10	12%	-8
O=C(N/N=C/c1cn[nH]c1-c1ccc(Cl)cc1)c1ccc([N+](=O)[O-])cc1	49%	3%[46.1 µM]	45%	2	7%	-17
CCCS(=O)(=O)NCc1cn2c(C)csc2n1	97%	x	99%	32*	x	49*
O=C(CSc1nnc(-c2cccnc2)o1)N1CCCCC1	3%	u	40%	5	-17%[46.1 µM]	32
Cc1c(Nc2nc(-c3cccc([N+](=O)[O-])c3)cs2)c(=O)n(-c2ccccc2)n1C	3%	-25%[46.1 µM]	-1%	-2	-5%[46.1 µM]	-1
CC1CCN(CCOCCOc2ccccc2-c2ccccc2)CC1	21%	u	u	-2	u	-12
N#Cc1c(N)nc2c(c1-c1ccc3c(c1)OCO3)CCc1ccccc1-2	-12%	u	4.1µM*	0	u	15
CCOc1ccc(CSC2=NCCN2)cc1Cl	15%	15µM*	u	-3	u	-5
NC(N)=N/N=C/c1ccc(N(c2ccccc2)c2ccccc2)cc1	2.1µM*	x	2.3µM*	-12	x	-16
COc1ccc(NC(=O)C2C3C=CC(O3)C2C(=O)O)cc1 (configuration not stated)	u	x	14%	1	x	1
O=C(Nc1ccc(O)c2c(=O)cc(-c3cccc(Cl)c3)oc12)c1cccc(Cl)c1	8%	u	10%	-1	x	-2
Cc1ccc(NC(=O)NCc2nc3ccccc3n2C)cc1	11%	0%[46.1 µM]	-24%	6	-2%[46.1 µM]	2
O=C(Nc1ccc([N+](=O)[O-])cc1)c1ccccc1F	u	-8%	272%	39*	13%	117*
Cc1cccc(NP(C)(=O)c2nc3c(s2)CCCC3)c1 (configuration not stated)	46%	-16%[46.1 µM]	0%	25*	0%[46.1 µM]	37*
Fc1cccc(CCN2CCN=C2Nc2ccccc2)c1	43%	x	u	x	x	x
O=C(C(=O)N1CCCc2ccccc21)N1CCCc2ccccc21	u	u	2%	1	3%	-10
CCOC(=O)c1sc(Nc2ccccc2Cl)nc1C	152%	x	113%	42*	x	88*
CC(=O)N1CCc2cc(S(=O)(=O)NC(C(=O)NCc3ccccc3)C(C)C)ccc21 (configuration not stated)	x	-10%	-17%	-3	-6%	1
Cc1ccc(C(O)CN2C3=NCCCN3c3ccccc32)cc1 (configuration not stated)	4.1µM*	u	u	-3	-26%	-44
Cc1cccc(CN2CCCC(C(=O)Nc3ccccc3Oc3cccnc3)C2)c1 (configuration not stated)	-5%	-13%[46.1 µM]	9.3µM*	-2	-7%[46.1 µM]	-2
O=C(CN1C(=O)CSc2ccc(S(=O)(=O)N3CCOCC3)cc21)NCCCN1CCCCC1	-12%	x	18%	-3	-1%[46.1 µM]	-3
Nc1nc(SCC(=O)N2CCc3ccccc32)[nH]c(=O)c1-c1ccccc1	x	-4%	3%	-4	28%	-11
SMILES	Pf growth 96h	MARV entry inh	Pf growth 48h	CHX counter	LASV entry inh	Shiga toxin inh
CCOC(=O)c1[nH]c(C)c(C(=O)/C=C/c2ccc(C(=O)O)cc2)c1C	u	u	12µM*	-1	x	2
Cc1ccc(NC(=O)CSCC(=O)NCCc2ccccc2)cc1	52%	1%	u	2	-1%	-4
COc1cccc(C(=O)N/N=c2/oc3ccccc3cc2C(N)=O)c1	28%	u	-6%	-1	11%[46.1 µM]	-5
COCCN(C(=O)CSc1cc(C)c2ccccc2n1)c1c(N)n(CC(C)C)c(=O)[nH]c1=O	33%	u	17%	x	10%	x
O=C(CCc1ccccc1)N/N=C/c1cc(Br)ccc1O	6.6µM*	22µM*	4.1µM*	7	u	-14
O=S1(=O)N=C(N(CCO)/N=C/c2ccccc2)c2ccccc21	u	-7%[46.1 µM]	-2%	-6	6%	-23
Cc1ccc(CNC(=O)COC(=O)c2ccc(Br)o2)cc1	-2%	x	-23%	x	x	x
COc1ccc2[nH]c(C)c(C(=O)CN3CCN(C/C=C/c4ccccc4)CC3)c2c1	8.3µM*	u	u	2	u	11
O=C(c1cc(COc2ccc(F)cc2F)on1)N1CCN(C(=O)c2ccco2)CC1	-22%	u	3%	8	u	-5
Cc1sc(NC(=O)CN(Cc2ccc(F)cc2)C(=O)C(C)(C)C)c(C(N)=O)c1C	7.4µM*	u	-23%	-1	-13%[46.1 µM]	13
CCC(CC)C(=O)Nc1cccc(C(=O)NCCc2ccccc2)c1	15%	x	12%	19*	x	105*
CC(C)COc1ccc(C(=O)Nc2ccc(SC(F)F)cc2)cc1	-20%	22%	104%	24*	u	39
COc1cccc(/C=N/NC(=O)c2cc3c(OC)cccc3[nH]2)c1O	1.9µM*	u	u	-2	-5%	1
Cc1ccc2[nH]c(=O)c(C(c3nnnn3Cc3ccccc3)N3CCc4ccccc43)cc2c1 (configuration not stated)	x	10µM*	x	4	u	-11
C=C(C)CNC(=S)N/N=C(\C)c1ccc(-n2ccnc2)cc1	5.9µM*	-22%	x	-3	-20%	-10
O=C(c1ccoc1)N1CCC2(CC1)Oc1ccc(Cl)cc1C(=O)C21CC(c2ccccc2)=NO1 (configuration not stated)	u	x	15µM*	6	x	-5

Screening data: PubChem BioAssay, National Center for Advancing Translational Sciences (NCATS)
